Consider 17 molecules from PubChem BioAssay (NCATS).

Several values for one entry are separate records, joined by “and”; a condition that tells them apart may be missing. Equal values may be shown once. Values without a mark were called inactive. Calls follow the shape of the dose curve; as a rule, active = well fitted activation curve with a large enough effect; inconclusive = small, poorly fitted or top-dose-only effect; inactive = flat fitted curve, though single readings scatter.

For the experiment, the target named is Peroxisome proliferator-activated receptor alpha (Homo sapiens) (UniProt Q07869). Put plainly: qHTS assay for small molecule agonists of the peroxisome proliferator-activated receptor alpha (PPARalpha) signaling pathway (AID 651778). Also: % of control where 0% means no effect. Conditions: PathHunter PPARalpha complementation, chemiluminescence, 6 h; hits give high values. An excerpt: National Center for Advancing Translational Sciences [NCATS]
Peroxisome proliferator-activated receptor alpha (Homo sapiens), sequence (Q07869 whole entry, looked up): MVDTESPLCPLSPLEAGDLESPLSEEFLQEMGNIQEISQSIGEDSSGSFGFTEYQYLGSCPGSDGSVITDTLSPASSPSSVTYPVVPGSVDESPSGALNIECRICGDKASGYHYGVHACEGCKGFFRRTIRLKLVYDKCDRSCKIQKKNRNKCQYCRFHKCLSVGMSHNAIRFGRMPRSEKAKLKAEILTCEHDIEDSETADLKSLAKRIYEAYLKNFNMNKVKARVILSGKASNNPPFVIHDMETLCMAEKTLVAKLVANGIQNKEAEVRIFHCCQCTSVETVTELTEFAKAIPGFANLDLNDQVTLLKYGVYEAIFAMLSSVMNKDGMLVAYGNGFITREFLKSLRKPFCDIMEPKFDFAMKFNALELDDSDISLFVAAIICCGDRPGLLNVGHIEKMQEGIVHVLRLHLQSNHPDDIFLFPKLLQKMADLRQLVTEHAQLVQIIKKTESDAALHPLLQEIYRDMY
NIH Chemical Genomics Center [NCGC]
U.S. Environmental Protection Agency [EPA]
National Institutes of Environmental Health Sciences [NIEHS]
National Toxicology Program [NTP]
The Peroxisome proliferator-activated receptors (PPARs) are lipid-activated transcription factors of the nuclear receptor superfamily with three distinct subtypes (alpha, garmma and beta/delta). All these subtypes heterodimerize with retinoid X receptor and have different physiological functions. PPARalpha is highly expressed in tissues with high rates of mitochondrial fatty acid oxidation, such as liver, heart, muscle, kidney and cells of the arterial wall. PPARalpha is a major regulator of lipid metabolism and energy homeostasis.
A cell based assay was used to identify activators of PPARalpha. The assay detects binding of a ligand to PPARalpha leading to its activation, translocation and complementation thus forming a functional enzyme capable of hydrolyzing the substrate molecule and generating chemiluminescent signal.
2,000 cells in 6 uL/well were dispensed into white wall/solid bottom 1536-well plates using a Multidrop Combi (Thermo Scientific) dispenser. After incubation 37 C and 5% CO2 overnight, 23 nL compound or DMSO only were transferred by a pin tool. The plates were incubated for 6 hr at 37 C and 5% CO2. 3 ul PathHunter detection reagent (Discoverx) was then added to each well and following 60 min incubation at room temperature, chemiluminescence was quantified on a ViewLux CCD-based plate reader.
For the molecule `O=c1c(-c2ccc(O)cc2)coc2cc(O)ccc12`, the max response is 0.0671% and -0.373%.

As to `O=C(O)c1cc(-c2ccccc2)nc2ccccc12`, the max response is -3.44%. In the case of `O=C1NC(=O)C(c2ccccc2)(c2ccccc2)N1` it was -3.11% and -0.24% and -0.609%; in that of `CC(=O)N[C@@H](CS)C(=O)O`, -0.248%; in that of `O=c1c(O)c(-c2ccc(O)cc2)oc2cc(O)cc(O)c12`, -3% and -2.05%. `O=c1[nH]cnc2c1ncn2[C@H]1CC[C@@H](CO)O1`: the max response is -3.68% and -4.63%. As for `O=c1cc(-c2ccccc2)oc2cc(O)cc(O)c12`, the max response was -1.65%.

`CCCCC1C(=O)N(c2ccccc2)N(c2ccccc2)C1=O`: the max response was -2.74% and -1.79%. With `CC(=O)O[C@]1(C(C)=O)CC[C@H]2[C@@H]3C=C(Cl)C4=CC(=O)[C@@H]5C[C@@H]5[C@]4(C)[C@H]3CC[C@@]21C`, the max response is 0.54% and -4.74%.

As to `CC1=C(/C=C/C(C)=C/C=C/C(C)=C/C(=O)Nc2ccc(O)cc2)C(C)(C)CCC1`, the max response is 8.2%.

Turning to `CCCNC(=O)NS(=O)(=O)c1ccc(Cl)cc1`, the max response was 5.97% and -0.845%. For `CC(=O)c1ccc(S(=O)(=O)NC(=O)NC2CCCCC2)cc1`, the max response was 9.98% and -1.51%. The same measure for `O=C(O)c1cc(O)c2c(c1)C(=O)c1cccc(O)c1C2=O`: -6.2%. On to `O=C(O)Cc1cccc2ccccc12`, for which the max response was -0.727% and -1.42%. As to `CCn1cc(C(=O)O)c(=O)c2ccc(C)nc21`, the max response was -3.78% and -0.0141%. Take `CN(C)CCC(c1ccccc1)c1ccccn1` (configuration not stated): the max response is -0.672%. For the molecule `O=c1cc(-c2ccc(O)cc2)oc2cc(O)cc(O)c12`, the max response was -4.82% and -0.91%.
